Assay results: PubChem BioAssay (Tox21)
Several values for one entry are separate records, joined by “and”; a condition that tells them apart may be missing. Identical values can stand only once. Inconclusive results are not listed. Activity calls are given as the source filed them. Calls follow the shape of the dose curve; as a rule, active = well fitted inhibition curve with a large enough effect in the repeat runs; inconclusive = weak or mixed curves, or effect the other way; inactive = no such curve, though single readings can be large or run the other way.

Target: Androgen receptor (Homo sapiens) (UniProt P10275)
Sequence (P10275 whole entry, looked up): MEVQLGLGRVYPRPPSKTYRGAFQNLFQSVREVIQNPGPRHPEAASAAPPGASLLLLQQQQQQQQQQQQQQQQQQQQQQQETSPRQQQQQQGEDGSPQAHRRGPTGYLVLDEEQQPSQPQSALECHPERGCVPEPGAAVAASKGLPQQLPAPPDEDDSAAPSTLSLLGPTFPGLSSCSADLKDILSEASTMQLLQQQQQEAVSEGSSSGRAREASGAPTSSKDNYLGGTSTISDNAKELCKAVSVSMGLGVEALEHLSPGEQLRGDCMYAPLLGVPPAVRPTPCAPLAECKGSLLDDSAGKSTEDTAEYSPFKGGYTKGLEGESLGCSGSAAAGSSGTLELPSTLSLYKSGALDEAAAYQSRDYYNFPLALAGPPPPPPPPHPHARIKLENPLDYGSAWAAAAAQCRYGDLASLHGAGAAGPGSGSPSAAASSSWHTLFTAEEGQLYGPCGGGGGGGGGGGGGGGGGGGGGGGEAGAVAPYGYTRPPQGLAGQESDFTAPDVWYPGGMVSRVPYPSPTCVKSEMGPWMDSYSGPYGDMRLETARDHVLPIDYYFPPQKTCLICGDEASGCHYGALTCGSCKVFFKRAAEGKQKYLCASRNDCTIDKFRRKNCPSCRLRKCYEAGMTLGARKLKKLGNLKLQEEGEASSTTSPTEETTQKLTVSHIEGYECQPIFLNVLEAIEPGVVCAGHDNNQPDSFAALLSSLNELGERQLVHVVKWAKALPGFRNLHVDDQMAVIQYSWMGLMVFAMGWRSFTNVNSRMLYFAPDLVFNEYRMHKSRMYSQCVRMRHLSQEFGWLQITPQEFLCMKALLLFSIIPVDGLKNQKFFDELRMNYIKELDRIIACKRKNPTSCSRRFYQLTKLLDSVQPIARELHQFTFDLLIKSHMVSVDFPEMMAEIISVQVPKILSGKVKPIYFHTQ
Test: qHTS assay to identify small molecule antagonists of the androgen receptor (AR) signaling pathway using the MDA cell line (AID 743042; also: nearly all actives have a fitted effect of over 55% in size)
Settings: MDA-kb2 AR-luc, MMTV luciferase, R1881 antagonist, 16 h; series mostly up to 70.3 µM; activity change, negative = inhibition: at the top concentration
How it was run: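 MDA-kb2 breast carcinoma cells carrying MMTV-luciferase (AR/GR responsive) were co-treated with compounds and the agonist R1881 for 16 h at 37C. Inhibition read as ONE-Glo luminescence; CellTiter-Fluor fluorescence measured in parallel for cytotoxicity.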
% is scaled to controls: 0 for no effect and ±100 for the full control effect; potency is read from the fitted curve at half-maximal effect.

| SMILES | activity change, negative = inhibition | Potency |
| --- | --- | --- |
| C[N+](C)(C)CC1CO1 (stereo not given) | 1.4% (inactive) | – |
| COP(=O)(OC)OC(Br)C(Cl)(Cl)Br (stereo not given) | – | 68.7 µM (active) and 61.1 µM (active) |
| COc1ccc2c(c1OC)C(=O)O[C@H]2[C@@H]1c2cc3c(cc2CCN1C)OCO3 | 3.98% (inactive) | – |
| O=CC=O | – | inactive |
| CC(=O)NNc1ccccc1 | -10.2% (inactive) | – |
